Data taken from PubChem BioAssay (NCATS).
Where “and” joins values, the source holds several entries; their conditions need not be identical. Equal entries are not always repeated. Inconclusive results are not listed. Where a call stands in place of a potency, no number is given. Calls of active or inactive are those of the source. Calls come from the whole dose curve.

Columns and labels:
[1] = Primary qHTS for inhibitors of SARS-S pseudo-typed particle cell entry (AID 1479145); conditions: outcome: dose series up to 57.1 µM unless noted; note: nearly all actives have a fitted effect of over 45% in size
[2] = Primary qHTS for Huh7 cytotoxicity: counterscreen for inhibitors of MERS-S pseudotyped particle cell entry (AID 1479147); conditions: outcome: dose series up to 57.1 µM unless noted
[3] = Primary qHTS for inhibitors of MERS-S pseudo-typed particle cell entry (AID 1479149); conditions: outcome: dose series up to 57.1 µM unless noted; note: nearly all actives have a fitted effect of over 60% in size
[4] = Primary qHTS for Vero E6 cytotoxicity: counterscreen for inhibitors of SARS-S pseudo-typed particle cell entry (AID 1479150); conditions: outcome: dose series up to 57.1 µM unless noted
[5] = Cytotoxicity counterscreen for inhibitors of SARS-CoV-2 cell entry (AID 1645845); conditions: outcome: dose series up to 57.1 µM unless noted; note: nearly all actives have a fitted effect of over 50% in size
Outline: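 HEK293-ACE2 cells (Expi293F stably expressing human ACE2) seeded overnight, then compound for 1 h plus 48 h at 37C. Viability as ATP content by luminescence; normalized to wells with cells and media-only wells.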

[6] = Primary qHTS to identify inhibitors of SARS-CoV-2 cell entry (AID 1645846); conditions: SARS-CoV-2 pseudovirus cell entry assay, luminescence; activity change, negative = inhibition: at 57.1 µM (top of the series) unless noted; note: nearly all actives have a fitted effect of over 45% in size
Outline: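 Data are normalized to wells receiving SARS-CoV-2-S pseudoparticles and those given bald particles. Entry signal was luciferase luminescence in stable hACE2 Expi293F cells, 48 hr post-infection, after 1 hr compound pretreatment.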

For `C[C@@H]1C[C@H]2[C@@H]3C[C@H](F)C4=CC(=O)C=C[C@]4(C)[C@@]3(F)[C@@H](O)C[C@]2(C)[C@@]1(O)C(=O)COC(=O)C(C)(C)C`, the Potency [1] was “inactive”, the Potency [2] was “inactive” and the Potency [3] was “inactive”. The Potency [4] was “inactive”, the Potency [5] was “inactive” and the Potency [6] was “inactive”.
With `CC(=O)OCC(=O)[C@@]12OC3(CCCC3)O[C@@H]1C[C@H]1[C@@H]3CCC4=CC(=O)C=C[C@]4(C)[C@@]3(F)[C@@H](O)C[C@@]12C` the Potency [1] was “inactive”, the Potency [2] was “inactive” and the Potency [3] was “inactive”. For the same compound, the Potency [4] was “inactive”, the Potency [5] was “inactive” and the Potency [6] was “inactive”.
In the case of `CCCC(=O)O[C@]1(C(=O)COC(C)=O)CC[C@H]2C3C[C@H](F)C4=CC(=O)C=C[C@]4(C)[C@@]3(F)[C@@H](O)C[C@@]21C` (stereo partly drawn), the Potency [1] is reported as “inactive”, the Potency [2] is reported as “inactive” and the Potency [3] is reported as “inactive”. The Potency [4] was “inactive”, the Potency [5] was “inactive” and the activity change, negative = inhibition [6] was -5.47%.
In the case of `O=C(CCc1ccc(O)cc1)c1c(O)cc(O)cc1O[C@@H]1O[C@H](CO)[C@@H](O)[C@H](O)[C@H]1O`, the Potency [1] is reported as “inactive”, the Potency [2] is reported as “inactive” and the Potency [3] is reported as “inactive”. The Potency [4] was “inactive”, the Potency [5] was “inactive” and the activity change, negative = inhibition [6] was 0.14% and -17.3%.
With `O=C(OC1C(OC(=O)c2cccnc2)C(OC(=O)c2cccnc2)C(OC(=O)c2cccnc2)C(OC(=O)c2cccnc2)C1OC(=O)c1cccnc1)c1cccnc1` (stereo not drawn) the Potency [1] was “inactive”, the Potency [2] was “inactive” and the Potency [3] was “inactive”. For the same compound, the Potency [4] was “inactive”, the Potency [5] was “inactive” and the activity change, negative = inhibition [6] was -19.4% [at 19 µM].
With `Cc1cc2nc3c(=O)[nH]c(=O)nc-3n(C[C@H](O)[C@H](O)[C@H](O)COP(=O)(O)OP(=O)(O)OC[C@H]3O[C@@H](n4cnc5c(N)ncnc54)[C@H](O)[C@H]3O)c2cc1C` the Potency [1] was “inactive”, the Potency [2] was “inactive” and the Potency [3] was “inactive”. The Potency [4] was “inactive”, the Potency [5] was “inactive” and the activity change, negative = inhibition [6] was -9.08% [at 27.1 µM].
In the case of `O=C(Cc1cccs1)NC1C(=O)N2C(C(=O)[O-])=C(C[n+]3ccccc3)CSC12` (stereo not drawn), the Potency [1] is reported as “inactive”, the Potency [2] is reported as “inactive” and the Potency [3] is reported as “inactive”. For the same compound, the Potency [4] was “inactive”, the Potency [5] was “inactive” and the activity change, negative = inhibition [6] was -15.7%.
With `C[C@@H]1CC2C3C[C@H](F)C4=CC(=O)C=C[C@]4(C)[C@@]3(F)[C@@H](O)C[C@]2(C)[C@@]1(OC(=O)c1ccco1)C(=O)SCF` (stereo partly drawn) the Potency [1] was “inactive”, the Potency [2] was “inactive” and the Potency [3] was “inactive”. The Potency [4] was “inactive”, the Potency [5] was “inactive” and the activity change, negative = inhibition [6] was 3.79%.
For `Cc1cc(=O)c(C(=O)N[C@@H](C(=O)N[C@@H]2C(=O)N3C(C(=O)O)=C(CSc4nnnn4C)CS[C@H]23)c2ccc(O)cc2)c[nH]1`, the Potency [1] was “inactive”, the Potency [2] was “inactive” and the Potency [3] was “inactive”. The Potency [4] was “inactive”, the Potency [5] was “inactive” and the activity change, negative = inhibition [6] was -20.7%.
For `Cc1oc(=O)oc1COC(=O)N1CC[C@@H](N2CC/C(=C\C3=C(C(=O)O)N4C(=O)[C@@H](NC(=O)/C(=N/O)c5nsc(N)n5)[C@H]4SC3)C2=O)C1`, the Potency [1] was “inactive”, the Potency [2] was “inactive” and the Potency [3] was “inactive”. For the same compound, the Potency [4] was “inactive”, the Potency [5] was “inactive” and the activity change, negative = inhibition [6] was -27.9%.
For `CCOC(=O)[C@H](CCc1ccccc1)N[C@H](C)C(=O)N1C2CCCCC2C[C@H]1C(=O)O` (stereo partly drawn), the Potency [1] was “inactive”, the Potency [2] was “inactive” and the Potency [3] was “inactive”. For the same compound, the Potency [4] was “inactive”, the Potency [5] was “inactive” and the activity change, negative = inhibition [6] was -29.8%.
For `CCCC(=O)O[C@]1(C(=O)COC(=O)CC)[C@@H](C)C[C@H]2[C@@H]3CCC4=CC(=O)C=C[C@]4(C)[C@@]3(F)[C@@H](O)C[C@@]21C`, the Potency [1] was “inactive”, the Potency [2] was “inactive” and the Potency [3] was “inactive”. For the same compound, the Potency [4] was “inactive”, the Potency [5] was “inactive” and the Potency [6] was “inactive”.
In the case of `C[C@H]1CN(C[C@H](Cc2ccccc2)C(=O)NCC(=O)O)CC[C@@]1(C)c1cccc(O)c1`, the Potency [1] is reported as “inactive”, the Potency [2] is reported as “inactive” and the Potency [3] is reported as “inactive”. For the same compound, the Potency [4] was “inactive”, the Potency [5] was “inactive” and the activity change, negative = inhibition [6] was -6.59% and -17.3%.
With `CCC(=C(CC)c1ccc(OP(=O)(O)O)cc1)c1ccc(OP(=O)(O)O)cc1` the activity change, negative = inhibition [1] was -9.86% [at 0.573 µM] (inactive), the outcome [2] was “inactive [at 0.573 µM]” and the outcome [3] was “inactive [at 0.573 µM]”. The activity change, negative = cytotoxicity [4] was -3.89% [at 0.573 µM] (inactive), the activity change, negative = cytotoxicity [5] was 1.12% [at 0.702 µM] (inactive) and the activity change, negative = inhibition [6] was -22.1% [at 0.702 µM].
With `CC(Oc1ccccc1)C(=O)N[C@@H]1C(=O)N2[C@@H]1SC(C)(C)[C@@H]2C(=O)O` (stereo partly drawn) the Potency [1] was “inactive”, the Potency [2] was “inactive” and the Potency [3] was “inactive”. For the same compound, the Potency [4] was “inactive”, the Potency [5] was “inactive” and the activity change, negative = inhibition [6] was -18.1%.
In the case of `CC(OC(=O)OC1CCCCC1)OC(=O)C1=C(CSc2nnnn2CCN(C)C)CS[C@@H]2[C@H](NC(=O)Cc3csc(N)n3)C(=O)N12` (stereo partly drawn), the Potency [1] is reported as “inactive”, the Potency [2] is reported as “inactive” and the Potency [3] is reported as “inactive”. For the same compound, the Potency [4] was “inactive”, the Potency [5] was “inactive” and the activity change, negative = inhibition [6] was -37%.
With `CCC(C(=O)NC(N)=O)c1ccccc1` (stereo not drawn) the Potency [1] was “inactive”, the Potency [2] was “inactive” and the Potency [3] was “inactive”. The Potency [4] was “inactive”, the Potency [5] was “inactive” and the activity change, negative = inhibition [6] was -16.3%.
In the case of `CN(C)/C(N)=N/C(=N)N`, the outcome [1] is reported as “inactive [setting not given]”, the outcome [2] is reported as “inactive [setting not given]” and the outcome [3] is reported as “inactive [setting not given]”. The outcome [4] was “inactive [setting not given]”, the outcome [5] was “inactive [setting not given]” and the outcome [6] was “inactive [setting not given]”.
With `CCCN(CC)C(CC)C(=O)Nc1c(C)cccc1C` (stereo not drawn) the Potency [1] was “inactive”, the Potency [2] was “inactive” and the Potency [3] was “inactive”. The Potency [4] was “inactive”, the Potency [5] was “inactive” and the activity change, negative = inhibition [6] was -22.8%.
In the case of `Cc1ccc(/C=C2\C(=O)C3(C)CCC2C3(C)C)cc1` (stereo not drawn), the Potency [1] is reported as “inactive”, the Potency [2] is reported as “inactive” and the Potency [3] is reported as “inactive”. The Potency [4] was “inactive”, the Potency [5] was “inactive” and the Potency [6] was “inactive”.
With `NC(=O)c1nc(F)c[nH]c1=O` the Potency [1] was “inactive”, the Potency [2] was “inactive” and the Potency [3] was “inactive”. The Potency [4] was “inactive”, the Potency [5] was “inactive” and the activity change, negative = inhibition [6] was -11.1% and -27.4%.
For `C#C[C@]1(O)CC[C@H]2[C@@H]3CCC4=CC(=O)CCC4[C@H]3CC[C@@]21CC` (stereo partly drawn), the Potency [1] was “inactive”, the Potency [2] was “inactive” and the Potency [3] was “inactive”. For the same compound, the Potency [4] was “inactive”, the Potency [5] was “inactive” and the activity change, negative = inhibition [6] was -19.1%.
With `C1CNCCN1` the Potency [1] was “inactive”, the Potency [2] was “inactive” and the Potency [3] was “inactive”. The Potency [4] was “inactive”, the Potency [5] was “inactive” and the activity change, negative = inhibition [6] was 2.96% [at 114 µM].
